Records with an inconclusive call do not appear. Active and inactive are the calls of the source. Calls follow the shape of the dose curve; as a rule, active = well fitted inhibition curve with a large enough effect; inconclusive = small, poorly fitted or top-dose-only effect; inactive = no such curve, though single readings can be large or run the other way.

The text below walks through data of PubChem BioAssay (NCATS).
Potency is read from the fitted curve at half-maximal effect.

A short description of one assay: qHTS Screen of the MIPE 4.0 Collection Against Ewings Sarcoma (TC71) (AID 1259253). Also: nearly all actives have a fitted effect of over 40% in size. Conditions: TC71 Ewing sarcoma viability, CellTiter-Glo, 48 h; series mostly up to 45.8 µM. Put shortly: (§1)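 Cells plated in serum-containing RPMI (5% FBS) and treated with compound dilutions for 48 h. Readout luminescent viability; normalization relied on vehicle (no inhibition) and media-only columns (full inhibition).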
Background: In qHTS, concentration-response curves come from the screen itself.
In the case of `CC[C@H]1OC(=O)[C@H](C)[C@@H](O[C@H]2C[C@@](C)(OC)[C@@H](O)[C@H](C)O2)[C@H](C)[C@@H](O[C@@H]2O[C@H](C)C[C@H](N(C)C)[C@H]2O)[C@](C)(O)C[C@H](C)C(=NOCOCCOC)[C@H](C)[C@@H](O)[C@]1(C)O`, the Potency entry is “inactive”.

Regarding `COc1ccc(CCC(=O)Nc2nc3ccc(Cl)cc3s2)cc1OC`, the Potency was 18.7 µM (active).

Regarding `COc1ccc(Cn2ccc3ccc(C(=O)NO)cc32)cc1`, the Potency was 13.2 µM (active).

In the case of `O=C(O)CCC=CCC[C@@H]1[C@H](N2CCCCC2)[C@@H](O)C[C@@H]1OCc1ccc(-c2ccccc2)cc1`, the Potency result was “inactive”.

`O=C(CO)N1CCC(c2[nH]nc(-c3ccc(Cl)cc3)c2-c2ccncn2)CC1`: the Potency entry was “inactive”.

In the case of `CCOC(=O)[C@@H](N)CCC(=O)N[C@@H](CSCc1ccccc1)C(=O)N[C@@H](C(=O)OCC)c1ccccc1`, the Potency result is “inactive”.

For the molecule `C[C@]12CCC3=C4CCC(=O)C=C4CC[C@@H]3[C@H]1CC[C@@]2(O)CC#N`, the Potency entry was “inactive”.

On to `Cc1ccc(S(=O)(=O)Nc2nc3ccccc3nc2Nc2ccc3nsnc3c2)cc1`, for which the Potency was 12.9 µM (active).

With `CC1=C(CC(=O)O)c2cc(F)ccc2C1=Cc1ccc(S(C)=O)cc1` (stereo not given), the Potency is 1.32 µM (active).

Take `O=c1[nH]nc(OCCCc2ccc(Cl)cc2)c(NCc2cccnc2)c1Br`: the Potency was 16.6 µM (active).

As to `COc1cc2c(cc1Cc1cccc(Cl)c1F)c(=O)c(C(=O)O)cn2[C@H](CO)C(C)C`, the Potency is 20.9 µM (active).

As to `CC(C)C[C@@H](N)[C@H](O)C(=O)N[C@H](C(=O)N[C@H](C(=O)N[C@@H](CC(=O)O)C(=O)O)C(C)C)C(C)C`, the Potency was 18.7 µM (active).

Turning to `C=C1[C@H](n2cnc3c(=O)[nH]c(N)nc32)C[C@H](O)[C@H]1CO`, the Potency is 14.8 µM (active).

In the case of `C[C@@H](O[C@H]1OCCN(Cc2n[nH]c(=O)[nH]2)[C@@H]1c1ccc(F)cc1)c1cc(C(F)(F)F)cc(C(F)(F)F)c1`, the Potency was 20.9 µM (active).

Consider `CC(O)=C(C#N)C(=O)Nc1ccc(C(F)(F)F)cc1`, for which the Potency is 18.7 µM (active).

The nature of the next assay: qHTS Screen of the MIPE 4.0 Collection Against Ewings Sarcoma (EW8) (AID 1259255). Also: nearly all actives have a fitted effect of over 35% in size. Conditions: EW8 Ewing sarcoma viability, CellTiter-Glo, 48 h; series mostly up to 45.8 µM. In short, it runs like this: as §1
As to `Cc1cccc2c1CC[C@H](CN1CCC(c3c(Cl)cccc3Cl)CC1)C[C@@H]2O`, the Potency is 14.8 µM (active).

As for `O=C(Nc1ccc(OC(F)(F)F)cc1)c1sccc1NCc1ccnc2ccccc12`, the Potency is 18.7 µM (active).

With `CC(C)C[C@@H](C(=O)N[C@H](C(=O)OC1CCCC1)c1ccccc1)[C@H](O)C(=O)NO`, the Potency was 18.7 µM (active).

For `NCC1CCC(C(=O)O)CC1` (stereo not given), the Potency entry is “inactive”.

As to `CN(C)CCN(C)C(=O)c1ccc(NC(=O)Nc2ccc(-c3nc(N4CCOCC4)c4ccn(CC(F)(F)F)c4n3)cc2)cc1`, the Potency is 0.0209 µM (active).

Regarding `CC(=O)OCC(=O)[C@@]1(O)CC[C@H]2[C@@H]3CCC4=CC(=O)C=C[C@]4(C)[C@@H]3[C@@H](O)C[C@@]21C`, the Potency result was “inactive”.

Take `CCOC(=O)c1c(CSc2ccccc2)n(C)c2cc(Br)c(O)c(CN(C)C)c12`: the Potency is 20.9 µM (active).

For `Cc1ccccc1C(C(=O)NC1CCCCC1)N(C(=O)CNc1ccc(C#N)cc1)c1cccc(F)c1` (stereo not given), the Potency result is “inactive”.

In the case of `COc1ccc(Cn2ccc3ccc(C(=O)NO)cc32)cc1`, the Potency is 14.8 µM (active).

On to `O=C(Nc1ncc(SCCN2CCCC2)s1)[C@]1(c2ccc(S(=O)(=O)C3CC3)cc2)C[C@@H]1C1CCCCC1`, for which the Potency was 13.2 µM (active).

On to `N#CC(=C1Nc2ccccc2S1)c1ccnc(OCc2ccc(CN3CCOCC3)cc2)n1`, for which the Potency was 5.26 µM (active).

For `C[C@]12CCC3=C4CCC(=O)C=C4CC[C@@H]3[C@H]1CC[C@@]2(O)CC#N`, the Potency entry is “inactive”.

With `COc1cc2c(cc1Cc1cccc(Cl)c1F)c(=O)c(C(=O)O)cn2[C@H](CO)C(C)C`, the Potency is 23.5 µM (active).

As to `C[C@@H](O[C@H]1OCCN(Cc2n[nH]c(=O)[nH]2)[C@@H]1c1ccc(F)cc1)c1cc(C(F)(F)F)cc(C(F)(F)F)c1`, the Potency is 26.4 µM (active).

As to `CC(O)=C(C#N)C(=O)Nc1ccc(C(F)(F)F)cc1`, the Potency is 20.9 µM (active).

For the molecule `CCC(=O)NCC[C@@H]1CCc2ccc3c(c21)CCO3`, the Potency entry was “inactive”.

For `O[C@@H](COc1cccc2ncccc12)CN1CCN(C2c3ccccc3[C@@H]3[C@H](c4ccccc42)C3(F)F)CC1` (stereo not given in full), the Potency is 23.5 µM (active).

Take `Cc1csc(-c2nnc(Nc3ccc(Oc4ncccc4-c4ccnc(N)n4)cc3)c3ccccc23)c1`: the Potency is 0.0059 µM (active).

A further assay can be described thus: qHTS Screen of the MIPE 4.0 Collection Against Ewings Sarcoma (TC32) (AID 1259256). Also: nearly all actives have a fitted effect of over 45% in size. Conditions: TC32 Ewing sarcoma viability, CellTiter-Glo, 48 h; series mostly up to 45.8 µM. Put shortly:
as §1
For `Cc1nc(NC(=O)N2CCC[C@@H]2C(N)=O)sc1-c1csc(C(C)(C)C)n1`, the Potency is 6.62 µM (active).

Regarding `O=C(Nc1ccc(OC(F)(F)F)cc1)c1sccc1NCc1ccnc2ccccc12`, the Potency was 18.7 µM (active).

Turning to `O=C1CN2Cc3c(ccc(Cl)c3Cl)N=C2N1`, the Potency was 23.5 µM (active).

Turning to `CCc1cc(-c2n[nH]c(C)c2-c2ccc3c(c2)OCCO3)c(O)cc1O`, the Potency is 4.18 µM (active).

As for `Cc1ccccc1C(C(=O)NC1CCCCC1)N(C(=O)CNc1ccc(C#N)cc1)c1cccc(F)c1` (stereo not given), the Potency result was “inactive”.

Regarding `COc1ccc(CCC(=O)Nc2nc3ccc(Cl)cc3s2)cc1OC`, the Potency is 13.2 µM (active).

As to `C[C@H](CCC(=O)O)[C@H]1CC[C@H]2[C@H]3[C@@H](CC[C@]12C)[C@@]1(C)CC[C@@H](O)C[C@H]1C[C@@H]3O`, the Potency entry is “inactive”.

Turning to `N#CC(=C1Nc2ccccc2S1)c1ccnc(OCc2ccc(CN3CCOCC3)cc2)n1`, the Potency was 7.43 µM (active).

On to `C[C@]12CCC3=C4CCC(=O)C=C4CC[C@@H]3[C@H]1CC[C@@]2(O)CC#N`, for which the Potency entry was “inactive”.

Consider `Cc1ccc(S(=O)(=O)Nc2nc3ccccc3nc2Nc2ccc3nsnc3c2)cc1`, for which the Potency is 16.2 µM (active).

For `CC1=C(CC(=O)O)c2cc(F)ccc2C1=Cc1ccc(S(C)=O)cc1` (stereo not given), the Potency is 1.48 µM (active).

`CCC(=O)NCC[C@@H]1CCc2ccc3c(c21)CCO3`: the Potency result is “inactive”.
